Reference: the supplement of paper PMC10849652
Targets with a hit are over-represented here; the source holds about 7,900 in all. About 0.6% of all pairs of compound and target were hits.

Each target was assayed with C1COCCN1CCN2C3=CC=CC=C3N=C2NC(=O)C4=CC(=CC=C4)[N+](=O)[O-] [IRAK-1-4 Inhibitor I] (assay: log2 fold change, soluble protein after heating vs DMSO (PISA); higher = thermal stabilisation; K562 cells, 10 uM, 30 min; active = over 0.2 and 3.5 SD of the protein, either way, in both replicates (recomputed)).
Summary of the method: (§1)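 Thermal stability values are relative to control samples and come from duplicates. They are expressed as log2 fold changes. For measurement, K562 cells (2×10^6 cells/mL) received 10 μM compound for 30 min, and aliquots were heated for 3 min over 48°C-58°C, pooled, and extracted at 4°C in PBS with 0.5% NP-40. Soluble protein, the supernatant after 21,000xg for 90 min, was quantified by TMTpro 16plex LC-MS/MS with equalised channel sums.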

Sequence of UniProt Q53GQ0 (Q53GQ0 whole entry, looked up): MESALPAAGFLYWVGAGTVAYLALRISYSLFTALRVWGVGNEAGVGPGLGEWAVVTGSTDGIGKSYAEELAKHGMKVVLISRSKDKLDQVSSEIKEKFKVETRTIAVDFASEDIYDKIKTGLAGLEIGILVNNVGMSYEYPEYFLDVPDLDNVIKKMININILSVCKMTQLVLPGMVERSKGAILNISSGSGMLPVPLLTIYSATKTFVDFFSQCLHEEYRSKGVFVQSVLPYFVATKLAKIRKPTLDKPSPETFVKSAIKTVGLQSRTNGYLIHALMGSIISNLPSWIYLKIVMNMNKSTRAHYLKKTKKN
Sequence of UniProt Q5JWF2 (Q5JWF2 whole entry, looked up): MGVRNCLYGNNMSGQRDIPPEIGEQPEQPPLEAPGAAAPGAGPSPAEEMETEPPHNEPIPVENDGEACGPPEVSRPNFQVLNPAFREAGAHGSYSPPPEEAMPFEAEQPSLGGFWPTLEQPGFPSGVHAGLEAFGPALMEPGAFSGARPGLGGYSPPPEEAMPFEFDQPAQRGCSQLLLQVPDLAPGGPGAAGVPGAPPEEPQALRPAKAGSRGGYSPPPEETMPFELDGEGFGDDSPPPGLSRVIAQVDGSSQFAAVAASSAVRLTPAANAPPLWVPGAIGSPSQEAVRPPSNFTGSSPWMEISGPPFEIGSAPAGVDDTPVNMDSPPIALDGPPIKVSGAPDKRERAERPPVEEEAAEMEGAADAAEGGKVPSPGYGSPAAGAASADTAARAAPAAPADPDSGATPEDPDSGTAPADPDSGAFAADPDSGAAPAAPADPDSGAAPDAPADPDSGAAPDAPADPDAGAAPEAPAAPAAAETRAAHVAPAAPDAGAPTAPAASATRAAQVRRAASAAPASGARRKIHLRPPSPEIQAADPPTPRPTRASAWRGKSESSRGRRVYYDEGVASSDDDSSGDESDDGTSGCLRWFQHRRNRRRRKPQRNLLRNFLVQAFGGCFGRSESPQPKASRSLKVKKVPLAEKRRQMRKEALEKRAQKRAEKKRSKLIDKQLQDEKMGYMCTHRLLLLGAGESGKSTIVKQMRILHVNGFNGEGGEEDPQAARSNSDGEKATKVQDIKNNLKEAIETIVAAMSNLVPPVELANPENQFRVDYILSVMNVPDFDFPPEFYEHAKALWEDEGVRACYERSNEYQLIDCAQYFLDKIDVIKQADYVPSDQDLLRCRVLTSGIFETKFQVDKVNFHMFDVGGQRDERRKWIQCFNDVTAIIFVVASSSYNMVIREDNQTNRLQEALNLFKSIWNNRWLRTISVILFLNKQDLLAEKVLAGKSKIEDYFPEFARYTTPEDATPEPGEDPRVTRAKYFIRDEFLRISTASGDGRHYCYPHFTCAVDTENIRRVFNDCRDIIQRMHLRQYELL
Sequence of UniProt P15104 (P15104 whole entry, looked up): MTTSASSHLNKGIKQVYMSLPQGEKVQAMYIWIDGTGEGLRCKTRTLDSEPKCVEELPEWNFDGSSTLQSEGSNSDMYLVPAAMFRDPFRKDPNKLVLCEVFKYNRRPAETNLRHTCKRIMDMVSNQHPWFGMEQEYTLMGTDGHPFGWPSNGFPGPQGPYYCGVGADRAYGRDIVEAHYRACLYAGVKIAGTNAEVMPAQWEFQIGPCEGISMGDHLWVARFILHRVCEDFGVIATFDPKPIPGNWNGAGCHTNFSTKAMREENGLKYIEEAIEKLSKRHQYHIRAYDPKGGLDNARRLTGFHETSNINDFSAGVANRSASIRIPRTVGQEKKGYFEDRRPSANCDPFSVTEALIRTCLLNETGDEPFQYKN
Sequence of UniProt Q10471 (Q10471 whole entry, looked up): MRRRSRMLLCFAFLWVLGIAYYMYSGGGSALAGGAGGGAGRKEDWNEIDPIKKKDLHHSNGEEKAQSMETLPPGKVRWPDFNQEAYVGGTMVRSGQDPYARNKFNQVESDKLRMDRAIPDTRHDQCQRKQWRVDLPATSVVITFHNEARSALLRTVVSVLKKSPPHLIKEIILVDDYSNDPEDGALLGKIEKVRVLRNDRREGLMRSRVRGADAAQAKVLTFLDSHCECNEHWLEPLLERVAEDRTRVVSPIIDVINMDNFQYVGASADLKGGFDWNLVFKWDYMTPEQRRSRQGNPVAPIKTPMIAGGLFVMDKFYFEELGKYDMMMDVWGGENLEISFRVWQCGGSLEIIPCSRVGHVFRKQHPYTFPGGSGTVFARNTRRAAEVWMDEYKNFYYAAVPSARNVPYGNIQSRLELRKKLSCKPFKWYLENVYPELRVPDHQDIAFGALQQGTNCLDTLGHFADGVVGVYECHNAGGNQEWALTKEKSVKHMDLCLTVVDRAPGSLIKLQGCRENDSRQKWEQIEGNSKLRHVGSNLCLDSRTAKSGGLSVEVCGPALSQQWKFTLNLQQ
Sequence of UniProt Q8WXD5 (Q8WXD5 whole entry, looked up): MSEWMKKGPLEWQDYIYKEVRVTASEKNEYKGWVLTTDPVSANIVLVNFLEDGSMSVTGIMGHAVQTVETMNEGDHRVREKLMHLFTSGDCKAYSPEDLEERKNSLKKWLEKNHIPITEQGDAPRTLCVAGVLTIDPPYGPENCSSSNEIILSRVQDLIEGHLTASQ
Sequence of UniProt P22570 (P22570 whole entry, looked up): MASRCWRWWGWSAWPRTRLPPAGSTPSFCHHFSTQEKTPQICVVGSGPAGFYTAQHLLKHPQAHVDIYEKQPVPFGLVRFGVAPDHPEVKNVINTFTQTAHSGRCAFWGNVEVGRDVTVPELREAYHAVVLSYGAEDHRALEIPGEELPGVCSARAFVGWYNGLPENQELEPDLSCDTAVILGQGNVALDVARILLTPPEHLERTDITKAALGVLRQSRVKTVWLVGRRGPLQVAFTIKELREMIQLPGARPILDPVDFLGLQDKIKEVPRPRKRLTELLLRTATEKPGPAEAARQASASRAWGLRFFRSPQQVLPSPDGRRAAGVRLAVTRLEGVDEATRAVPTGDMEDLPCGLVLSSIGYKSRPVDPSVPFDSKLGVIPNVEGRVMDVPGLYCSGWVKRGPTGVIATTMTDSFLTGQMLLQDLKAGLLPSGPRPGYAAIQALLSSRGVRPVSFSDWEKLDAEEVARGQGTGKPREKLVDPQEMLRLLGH
Sequence of UniProt P14324 (P14324 whole entry, looked up): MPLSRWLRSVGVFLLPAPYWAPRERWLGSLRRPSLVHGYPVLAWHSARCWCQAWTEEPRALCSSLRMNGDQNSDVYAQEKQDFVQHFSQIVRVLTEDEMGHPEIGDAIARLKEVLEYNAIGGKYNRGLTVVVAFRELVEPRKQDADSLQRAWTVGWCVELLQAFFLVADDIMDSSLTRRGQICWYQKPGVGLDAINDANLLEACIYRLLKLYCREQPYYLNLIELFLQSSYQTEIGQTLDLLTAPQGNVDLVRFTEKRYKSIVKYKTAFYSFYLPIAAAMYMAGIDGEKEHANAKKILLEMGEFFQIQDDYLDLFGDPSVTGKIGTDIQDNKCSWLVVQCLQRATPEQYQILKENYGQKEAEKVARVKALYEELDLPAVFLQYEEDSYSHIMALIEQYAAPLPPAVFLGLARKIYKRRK
Sequence of UniProt P52597 (P52597 whole entry, looked up): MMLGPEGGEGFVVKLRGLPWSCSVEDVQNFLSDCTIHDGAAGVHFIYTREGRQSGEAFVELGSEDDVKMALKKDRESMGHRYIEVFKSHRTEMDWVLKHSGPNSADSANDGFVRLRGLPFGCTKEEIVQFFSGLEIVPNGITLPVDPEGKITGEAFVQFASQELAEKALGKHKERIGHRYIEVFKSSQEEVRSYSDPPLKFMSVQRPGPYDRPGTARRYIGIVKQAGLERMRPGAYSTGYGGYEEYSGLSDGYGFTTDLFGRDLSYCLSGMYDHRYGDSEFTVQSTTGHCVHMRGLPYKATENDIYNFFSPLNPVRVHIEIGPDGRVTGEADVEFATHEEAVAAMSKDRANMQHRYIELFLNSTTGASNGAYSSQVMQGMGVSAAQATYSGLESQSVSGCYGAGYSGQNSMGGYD
Sequence of UniProt Q9P2H3 (Q9P2H3 whole entry, looked up): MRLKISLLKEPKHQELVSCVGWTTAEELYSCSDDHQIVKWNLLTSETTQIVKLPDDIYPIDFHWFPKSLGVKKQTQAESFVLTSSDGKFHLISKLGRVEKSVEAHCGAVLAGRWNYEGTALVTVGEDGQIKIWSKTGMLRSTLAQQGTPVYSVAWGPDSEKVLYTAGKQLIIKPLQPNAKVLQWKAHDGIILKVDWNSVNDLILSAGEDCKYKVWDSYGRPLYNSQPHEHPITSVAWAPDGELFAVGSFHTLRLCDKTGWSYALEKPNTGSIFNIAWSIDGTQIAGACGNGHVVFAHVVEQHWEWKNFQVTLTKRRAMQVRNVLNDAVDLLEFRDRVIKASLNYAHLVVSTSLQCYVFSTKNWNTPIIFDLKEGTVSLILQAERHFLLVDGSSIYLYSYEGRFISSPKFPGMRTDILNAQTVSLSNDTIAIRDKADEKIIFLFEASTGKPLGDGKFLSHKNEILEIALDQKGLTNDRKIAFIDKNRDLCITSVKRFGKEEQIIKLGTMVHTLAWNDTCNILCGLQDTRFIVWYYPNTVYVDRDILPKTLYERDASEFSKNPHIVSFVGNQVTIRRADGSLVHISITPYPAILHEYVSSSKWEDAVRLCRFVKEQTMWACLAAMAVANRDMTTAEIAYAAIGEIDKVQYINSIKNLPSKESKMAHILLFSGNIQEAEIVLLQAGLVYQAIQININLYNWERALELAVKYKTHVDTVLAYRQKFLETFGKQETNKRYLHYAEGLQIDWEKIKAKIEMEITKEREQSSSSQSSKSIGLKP
Sequence of UniProt Q8N9F7 (Q8N9F7 whole entry, looked up): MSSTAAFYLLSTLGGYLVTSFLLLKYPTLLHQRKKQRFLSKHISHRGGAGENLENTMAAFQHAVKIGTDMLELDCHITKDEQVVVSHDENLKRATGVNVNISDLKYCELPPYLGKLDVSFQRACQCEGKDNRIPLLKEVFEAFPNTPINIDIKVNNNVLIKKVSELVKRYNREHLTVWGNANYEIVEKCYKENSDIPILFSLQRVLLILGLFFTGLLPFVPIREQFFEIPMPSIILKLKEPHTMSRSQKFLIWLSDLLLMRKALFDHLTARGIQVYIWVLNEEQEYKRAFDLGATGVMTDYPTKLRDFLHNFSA

log2 fold change, inactive:
HSD17B12 (UniProt Q53GQ0) -0.01
HNRNPF (UniProt P52597) -0.143
GALNT2 (UniProt Q10471) 0.009
IFT80 isoform 3 (UniProt Q9P2H3) 0.03
GEMIN6 (UniProt Q8WXD5) 0.035
FDPS (UniProt P14324) -0.127
GNAS (UniProt Q5JWF2) -0.04
GOPC (UniProt Q9HD26) -0.119
FDXR isoform 7 (UniProt P22570) 0.031
HECTD1 (UniProt Q9ULT8) -0.076
GLUL (UniProt P15104) 0.054

What follows are targets tested with C=CC(=O)N1CCC[C@@H](n2nc(-c3ccc(Oc4ccccc4)cc3)c3c(N)ncnc32)C1 [ibrutinib] in the same assay as above.
Summary of the method: as §1

log2 fold change, inactive:
HADHB (UniProt P55084) 0.074
GDPD1 (UniProt Q8N9F7) -0.03
HBZ (UniProt P02008) -0.001
FNTA (UniProt P49354) 0.107
FUBP3 (UniProt Q96I24) -0.002
FAM91A1 (UniProt Q658Y4) -0.025
GTF3C4 (UniProt Q9UKN8) 0.032
HSPA8 (UniProt E9PK54) -0.012
GNPAT (UniProt O15228) -0.007
GTF2A2 (UniProt P52657) -0.028
HBA1 (UniProt P69905) 0.007
GDI1 (UniProt P31150) 0.018
HMOX2 (UniProt P30519) -0.035
HMGN2 (UniProt P05204) -0.009
GYG1 (UniProt P46976) 0.025
FKBP3 (UniProt Q00688) 0.009
HEATR5B (UniProt Q9P2D3) 0.017
FKBP4 (UniProt Q02790) -0.005
H2AFX (UniProt P16104) 0.077
GUSB (UniProt P08236) -0.016
HDAC6 (UniProt Q9UBN7) 0.314
FBXO42 (UniProt Q6P3S6) -0.009
HP1BP3 (UniProt Q5SSJ5) 0.003
GEMIN5 (UniProt Q8TEQ6) -0.014
HSD17B12 (UniProt Q53GQ0) 0.038
HNRNPF (UniProt P52597) -0.023
GALNT2 (UniProt Q10471) -0.019
IFT80 isoform 3 (UniProt Q9P2H3) 0.099
GEMIN6 (UniProt Q8WXD5) 0.021
FDPS (UniProt P14324) -0.066
GNAS (UniProt Q5JWF2) 0.001
GOPC (UniProt Q9HD26) -0.104
FDXR isoform 7 (UniProt P22570) 0.046
HECTD1 (UniProt Q9ULT8) -0.027
GLUL (UniProt P15104) 0.009
